Activity increase over dofetilide control, less the hit threshold data for 52 molecules are collected here from PubChem BioAssay AID1835 (Johns Hopkins Ion Channel Center, 2009).

The campaign covered roughly 2,400 compounds. About 750 (31%) were called active. Some of the results follow. A number with no mark means an inactive call.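 The calls were made as follows: active = median signal gain over dofetilide-blocked control wells reaching their mean plus 3 SD, so readout 1 at least 0; inactive = the rest.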

For the test, the target named is Voltage-gated inwardly rectifying potassium channel KCNH2 (Homo sapiens) (UniProt Q12809). The experiment in a line: hERG protection against dofetilide inhibition, confirmation, cell-based, thallium flux, duplicate retest, dofetilide IC70 (AID 1835). To be noted: hERG cell line, FluxOR thallium flux, dofetilide-blocked; at 10 µM; hits give high values.
Sequence of Voltage-gated inwardly rectifying potassium channel KCNH2 (Homo sapiens) (Q12809 whole entry, looked up): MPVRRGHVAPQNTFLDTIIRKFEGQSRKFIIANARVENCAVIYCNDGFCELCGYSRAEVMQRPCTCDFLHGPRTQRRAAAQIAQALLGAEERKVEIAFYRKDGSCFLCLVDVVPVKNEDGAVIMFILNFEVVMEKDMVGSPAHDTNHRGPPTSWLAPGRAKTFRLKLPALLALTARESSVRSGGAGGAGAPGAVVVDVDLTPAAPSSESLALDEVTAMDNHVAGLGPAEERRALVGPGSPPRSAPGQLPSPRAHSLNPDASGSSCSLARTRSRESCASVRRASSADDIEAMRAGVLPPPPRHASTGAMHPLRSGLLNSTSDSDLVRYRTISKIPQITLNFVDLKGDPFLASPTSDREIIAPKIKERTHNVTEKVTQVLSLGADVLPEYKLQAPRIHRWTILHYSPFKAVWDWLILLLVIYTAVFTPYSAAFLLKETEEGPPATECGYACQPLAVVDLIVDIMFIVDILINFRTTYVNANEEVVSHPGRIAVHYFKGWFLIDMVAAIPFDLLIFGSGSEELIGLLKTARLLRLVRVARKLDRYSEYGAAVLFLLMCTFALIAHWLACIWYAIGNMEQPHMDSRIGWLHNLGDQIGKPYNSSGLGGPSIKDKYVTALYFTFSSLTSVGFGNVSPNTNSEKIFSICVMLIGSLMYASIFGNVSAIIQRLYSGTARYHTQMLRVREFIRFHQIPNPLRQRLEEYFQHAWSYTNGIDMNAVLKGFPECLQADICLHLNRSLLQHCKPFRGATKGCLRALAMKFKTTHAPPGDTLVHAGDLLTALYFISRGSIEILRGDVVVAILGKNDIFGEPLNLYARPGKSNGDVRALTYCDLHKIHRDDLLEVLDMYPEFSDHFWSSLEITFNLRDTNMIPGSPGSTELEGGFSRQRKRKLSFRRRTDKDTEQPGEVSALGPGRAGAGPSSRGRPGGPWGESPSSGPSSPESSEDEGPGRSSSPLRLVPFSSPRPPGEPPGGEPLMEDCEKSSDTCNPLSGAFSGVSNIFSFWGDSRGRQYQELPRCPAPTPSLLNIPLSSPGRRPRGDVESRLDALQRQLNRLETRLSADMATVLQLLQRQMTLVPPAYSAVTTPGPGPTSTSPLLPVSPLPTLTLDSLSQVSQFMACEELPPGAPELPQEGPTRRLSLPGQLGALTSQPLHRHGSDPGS
`Cc1cc(C)c(-c2c(O)c3c(n(C)c2=O)CC(C)(C)CC3=O)c(C)c1`: the activity increase over dofetilide control, less the hit threshold was -16%.

As for `Cc1ccc(NC(=O)CSc2nnc(C3CC3)n2CC2CCCO2)c(C)c1` (configuration not stated), the activity increase over dofetilide control, less the hit threshold was -14%.

Consider `COc1cccc(N2CCN(CC(=O)NC(=O)NCc3ccco3)CC2)c1`, for which the activity increase over dofetilide control, less the hit threshold was -9%.

On to `CCn1c(SCC(=O)NC(=O)NCc2ccco2)nc2sc(C)c(C)c2c1=O`, for which the activity increase over dofetilide control, less the hit threshold was 18% (active).

Regarding `COc1ccc(-c2csc(NC(=S)NC(=O)c3ccco3)n2)cc1Br`, the activity increase over dofetilide control, less the hit threshold is -17%.

In the case of `Cc1ccc2[nH]c(C(=O)O)c(-c3ccccc3)c2c1`, the activity increase over dofetilide control, less the hit threshold is -16%.

On to `COc1cccc(N2CC(C(=O)Nc3nnc(SCC(=O)NCC4CCCO4)s3)CC2=O)c1` (configuration not stated), for which the activity increase over dofetilide control, less the hit threshold was -4%.

Turning to `COc1cc(OC)cc(C(=O)NNC(=O)C(=O)Nc2cc(OC)c(Cl)cc2OC)c1`, the activity increase over dofetilide control, less the hit threshold is 68% (active).

Consider `CCCCc1c(O)nc(SCC(=O)O)[nH]c1=O`, for which the activity increase over dofetilide control, less the hit threshold was -16%.

Regarding `N=c1c2cn[nH]c2nc(SCC(=O)c2ccc(Br)cc2)n1-c1ccc(Br)cc1`, the activity increase over dofetilide control, less the hit threshold is -3%.

For `COC(=O)c1c(NC(=O)C(C)(C)C)csc1C`, the activity increase over dofetilide control, less the hit threshold is -11%.

As for `Cn1c(CNC(=O)CNC(=O)c2ccc(F)cc2)cc(=O)n(C)c1=O`, the activity increase over dofetilide control, less the hit threshold was -15%.

For the molecule `Cc1ccc(O)c(C(=O)CC(=O)c2ccc(Cl)cc2)c1`, the activity increase over dofetilide control, less the hit threshold was -2%.

Consider `NC(=O)C1CCN(C(=O)CCC(=O)c2ccc(F)cc2)CC1`, for which the activity increase over dofetilide control, less the hit threshold is -4%.

For `Cc1ccc(C)c(N2CCN(S(=O)(=O)c3ccc(-c4ccc(=O)[nH]n4)o3)CC2)c1`, the activity increase over dofetilide control, less the hit threshold was -11%.

In the case of `COc1ccc(N2CCN(C(=S)NC(=O)c3cccs3)CC2)c([N+](=O)[O-])c1`, the activity increase over dofetilide control, less the hit threshold was 1% (active).

As to `Cc1nnc(C)n1/N=C/c1cc(Br)cc(Br)c1O`, the activity increase over dofetilide control, less the hit threshold was 15% (active).

In the case of `COc1ccc(OC)c(NC(=O)COC(=O)c2ccc(-n3cnnn3)cc2)c1`, the activity increase over dofetilide control, less the hit threshold is -10%.

In the case of `C=CCn1c(O)c(N=NC(=S)Nc2ccc(OC)c(Cl)c2)c2ccccc21`, the activity increase over dofetilide control, less the hit threshold is 7% (active).

Regarding `Oc1ccc(/C=N/Nc2nccnc2Cl)c(O)c1`, the activity increase over dofetilide control, less the hit threshold is 8% (active).

Regarding `CCOc1cc(-n2ncc(C#N)c2N)nc(SC)n1`, the activity increase over dofetilide control, less the hit threshold is -12%.

With `Cc1c(C(=O)NC(=S)NCc2cccnc2)oc2ccccc12`, the activity increase over dofetilide control, less the hit threshold was -7%.

For `CN1/C(=C/C=C(C#N)C#N)C=Cc2ccccc21`, the activity increase over dofetilide control, less the hit threshold was 66% (active).

Consider `O=C(Cn1cncn1)c1ccccc1Br`, for which the activity increase over dofetilide control, less the hit threshold is -24%.

With `CSc1ccccc1-n1nnnc1SCC(=O)Nc1cc(C)ccc1C`, the activity increase over dofetilide control, less the hit threshold is -30%.

Consider `COc1cc(OC)cc(C(=O)OCC(=O)N(C)c2ccccc2)c1`, for which the activity increase over dofetilide control, less the hit threshold is -9%.

On to `O=C1c2ccccc2C(=O)N1Cc1ccco1`, for which the activity increase over dofetilide control, less the hit threshold is -8%.

`O=C(NC(=S)N1CCc2ccccc21)c1ccccc1Cl`: the activity increase over dofetilide control, less the hit threshold is 53% (active).

Turning to `O=C(CSc1cn(CC(=O)N2CCCC2)c2ccccc12)NCC1CCCO1` (configuration not stated), the activity increase over dofetilide control, less the hit threshold was -28%.

For `Cc1cc(S(=O)(=O)NCC(C)C)ccc1OCC(=O)NCc1ccccn1`, the activity increase over dofetilide control, less the hit threshold was -29%.

As for `CC(C)(C)c1cc(CCC(=O)NCc2ccncc2)cc(C(C)(C)C)c1O`, the activity increase over dofetilide control, less the hit threshold is -11%.

In the case of `O=C(COc1ccccc1Cl)NC(=S)Nc1ccccc1N1CCCC1`, the activity increase over dofetilide control, less the hit threshold is 15% (active).

For `COc1ccc(OC(=O)Cc2cccc3ccccc23)cc1`, the activity increase over dofetilide control, less the hit threshold is -13%.

For the molecule `COc1cc(OC)cc(C(=O)NC(=S)N2CCCCCC2)c1`, the activity increase over dofetilide control, less the hit threshold was -12%.

`Cc1ccc(OCCC(=O)OC(C)C(=O)NC2CC2)cc1` (configuration not stated): the activity increase over dofetilide control, less the hit threshold was -12%.

On to `CC(=O)c1ccc2c(c1)OCCOCCOCCO2`, for which the activity increase over dofetilide control, less the hit threshold is -14%.

In the case of `COc1ccc(CN(Cc2cccnc2)C(=S)NCCc2ccccc2)cc1OC`, the activity increase over dofetilide control, less the hit threshold is -11%.

With `Cc1ccc(-c2nc3ccc(Cl)cc3c(=O)n2O)cc1`, the activity increase over dofetilide control, less the hit threshold is 78% (active).

For `CCCCCN(C(=O)CCC(=O)OCC(=O)N(C)C1CCCCC1)c1c(N)n(CCCC)c(=O)[nH]c1=O`, the activity increase over dofetilide control, less the hit threshold is -12%.

For `CCN(C(=S)NC(=O)c1ccccc1Br)C1CCCCC1`, the activity increase over dofetilide control, less the hit threshold was 80% (active).

`O=C(Nc1ccc(Oc2cccnc2)cc1)c1cccc([N+](=O)[O-])c1`: the activity increase over dofetilide control, less the hit threshold is -6%.

`CCC(C)n1c(=S)[nH]c2ccccc2c1=O` (configuration not stated): the activity increase over dofetilide control, less the hit threshold is 14% (active).

With `Cc1ccnc(SCCn2c(N3CC(C)OC(C)C3)nc3c2c(=O)n(C)c(=O)n3C)n1` (configuration not stated), the activity increase over dofetilide control, less the hit threshold is -26%.

Consider `O=C(c1cccc(C(F)(F)F)c1)C1CCCN(C(=O)CCn2cnnn2)C1` (configuration not stated), for which the activity increase over dofetilide control, less the hit threshold is -3%.

Regarding `O=c1c2cc(Cl)ccc2nc(-c2ccccc2)n1O`, the activity increase over dofetilide control, less the hit threshold was 18% (active).

Regarding `S=c1[nH]nc(-c2ccco2)n1/N=C/C(Cl)=C/c1ccccc1`, the activity increase over dofetilide control, less the hit threshold was -14%.

In the case of `c1ccc(Oc2cccc(OCCn3cncn3)c2)cc1`, the activity increase over dofetilide control, less the hit threshold was -4%.

With `CNC(=O)CSc1nnc(-c2ccco2)n1-c1ccccc1`, the activity increase over dofetilide control, less the hit threshold was -14%.

Consider `Cc1oc(/N=C/c2ccc(F)cc2)c(C#N)c1C`, for which the activity increase over dofetilide control, less the hit threshold was -20%.

Turning to `COc1ccc(N2CCN(C(=S)Nc3cccc(OC)c3)CC2)cc1`, the activity increase over dofetilide control, less the hit threshold is -11%.

For the molecule `CCOC(=O)c1c(NC(=O)CN2CCN(C(=O)c3ccco3)CC2)sc2c1CCCC2`, the activity increase over dofetilide control, less the hit threshold is 7% (active).

For `O=C(CC1NCCNC1=O)Nc1ccc([N+](=O)[O-])cc1` (configuration not stated), the activity increase over dofetilide control, less the hit threshold is -17%.
